Laboratory results published in PubChem BioAssay AID602313 (National Center for Advancing Translational Sciences (NCATS), 2012).
In all, about 390,000 compounds went through this assay and about 760 (0.19%) were called active. Roughly 3% stayed inconclusive and do not appear here. Calls follow the shape of the dose curve; as a rule, active = well fitted inhibition curve with a large enough effect; inconclusive = small, poorly fitted or top-dose-only effect; inactive = flat fitted curve, though single readings scatter. The full list was thinned out, with actives kept by preference.

Assay: qHTS for Inhibitors of Vif-A3F Interactions: qHTS; also: nearly all actives have a fitted effect of over 65% in size
Conditions: HeLa A3F-eYFP + Vif (tagged APOBEC3F with the HIV-1 protein that degrades it), YFP fluorescence increase; series mostly up to 46.1 µM
In short: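 HeLa cells stably expressing Vif plus C-terminally eYFP-tagged A3F were seeded, incubated overnight at 37 deg C, dosed with compound, incubated overnight again at 37 deg C. Yellow fluorescence (Ex 488/Em 500-530) reported blocked Vif-mediated A3F-eYFP degradation.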
Potency is read from the fitted curve at half-maximal effect.

Potency, inactive:
CCOc1ccc(N(Cc2ccccc2)C(=O)c2nc(S(C)(=O)=O)ncc2Cl)cc1
CCOc1ccc2oc(=O)cc(CN3CCN(C(=O)c4ccc(F)cc4)CC3)c2c1
Cc1ccc(-c2noc(-c3nnn(-c4cccc(C(F)(F)F)c4)c3N)n2)cc1
CCOC(=O)c1c(C)oc2nc(C)nc(N3CCN(c4ccc(OC)cc4)CC3)c12
O=c1c2cccnc2n(Cc2cccc(F)c2)c(=O)n1Cc1ccccc1Cl
COc1ccccc1NC(=O)c1oc2ccccc2c1NC(=O)C(C)C
CCOC(=O)CCCNC(=O)CN1C(=O)NC(CCc2ccccc2)C1=O (configuration not stated)
COc1ccc(NC(=O)c2sc3nc(-c4cc5cccc(OC)c5oc4=O)[nH]c(=O)c3c2C)cc1
COc1ccc(-c2nc3sc(CCNC(=O)C(C)(C)C)c(C)n3n2)cc1
COc1ccc(C(=O)Nc2ccc(-n3nncc3-c3ccccc3)cc2)cc1OC
NS(=O)(=O)c1ccc(NC(=O)COc2ccc(S(=O)(=O)NC3CCCCC3)cc2)cc1
O=C(Nc1ccccc1F)C(c1ccccc1)N1Cc2ccccc2C1=O (configuration not stated)
COC(=O)c1cc(C)sc1NC(=O)CC1Nc2ccccc2NC1=O (configuration not stated)
CC(OC(=O)CN1C(=O)C2CCCCC2C1=O)C(=O)Nc1ncc(Cl)cc1Cl (configuration not stated)
Cc1oc2ncn(CC(C)C)c(=O)c2c1C(=O)N1CCN(c2ccccc2F)CC1
Cc1ccc(CNC(=O)CCc2c(C)nn(-c3ccc(N4CCCC4)nn3)c2C)cc1
COc1ccccc1NC(=O)CN1C(=O)c2ccccc2Sc2ccc(C(=O)N3CCCC3)cc21
COc1cc(OC)c(OC)cc1/C=C/c1nc2ccccc2c(=O)n1-c1ccc(Br)c(C)c1
CC(C)c1ccc(NC(=O)c2ccc(Cn3nc(N4CCN(c5ccccc5)CC4)ccc3=O)o2)cc1
CCCCn1c(N)c(N(CCC(C)C)C(=O)c2ccc(COc3ccccc3)o2)c(=O)[nH]c1=O
O=C(OCc1nc2ccccc2[nH]1)C1CCCCC1
Cn1c(SCC(=O)N2CCCc3ccccc32)nc2ccccc2c1=O

Potency, active:
CCOC(=O)c1cc2n(c1N)-c1ccccc1C2=O 7.08 µM
Cc1cccc2cc3c(N)c(C(=O)N4CCCc5ccccc54)sc3nc12 11.2 µM
O=C(CC1Nc2ccccc2NC1=O)Nc1ccccc1 (configuration not stated) 12.6 µM
COc1cccc(/C=N/NC(=O)c2[nH]nc3c2CCc2ccccc2-3)c1O 25.1 µM
O=C(NC(=S)N1CCc2ccccc21)c1ccco1 11.2 µM
